Assays:
Assay in all cases: thermal shift delta Tm vs DMSO control; higher = stronger stabilization (binding)
Details in all cases: 12.5 µM; protein concentration 2 µM
LOC_OS01G57100-cb003 = tested on: LOC_OS01G57100-cb003
Summary of the method: (§1)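 The melting temperature shift given here is a triplicate mean, measured against protein that received only DMSO. Melting temperatures came from Boltzmann fits of differential scanning fluorimetry data on E. coli-expressed, purified rice kinase domain constructs. Each 19.5 μl well contained 2 μM kinase, 100 mM potassium phosphate pH 7.5, 150 mM NaCl, 10% glycerol, 5 × SYPRO Orange and compound in DMSO. Plates were scanned from 25°C to 95°C at 0.05°C/s.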

LOC_OS01G60330-cb001 = tested on: LOC_OS01G60330-cb001
Summary of the method: as §1

LOC_OS01G60700-cb002 = tested on: LOC_OS01G60700-cb002
Summary of the method: as §1

LOC_OS01G63280-cb003 = tested on: LOC_OS01G63280-cb003
Summary of the method: as §1

LOC_OS01G67340-cb003 = tested on: LOC_OS01G67340-cb003
Summary of the method: as §1

LOC_OS01G70970-cb002 = tested on: LOC_OS01G70970-cb002
Summary of the method: as §1

LOC_OS02G07810-cb001 = tested on: LOC_OS02G07810-cb001
Summary of the method: as §1

LOC_OS02G08530-cb003 = tested on: LOC_OS02G08530-cb003
Summary of the method: as §1

LOC_OS02G14120-cb001 = tested on: LOC_OS02G14120-cb001
Summary of the method: as §1

LOC_OS02G17970-cb001 = tested on: LOC_OS02G17970-cb001
Summary of the method: as §1

LOC_OS02G45750-cb003 = tested on: LOC_OS02G45750-cb003
Summary of the method: as §1

LOC_OS02G54510-cb004 = tested on: LOC_OS02G54510-cb004
Summary of the method: as §1

LOC_OS03G04050-cb001 = tested on: LOC_OS03G04050-cb001
Summary of the method: as §1

LOC_OS03G12390-cb001 = tested on: LOC_OS03G12390-cb001
Summary of the method: as §1

LOC_OS03G27990-cb004 = tested on: LOC_OS03G27990-cb004
Summary of the method: as §1

LOC_OS03G50450-cb001 = tested on: LOC_OS03G50450-cb001
Summary of the method: as §1

LOC_OS03G50810-cb003 = tested on: LOC_OS03G50810-cb003
Summary of the method: as §1

LOC_OS04G35114-cb001 = tested on: LOC_OS04G35114-cb001
Summary of the method: as §1

LOC_OS04G38480-cb003 = tested on: T1, LOC_OS04G38480-cb003
T1 sequence (whole entry): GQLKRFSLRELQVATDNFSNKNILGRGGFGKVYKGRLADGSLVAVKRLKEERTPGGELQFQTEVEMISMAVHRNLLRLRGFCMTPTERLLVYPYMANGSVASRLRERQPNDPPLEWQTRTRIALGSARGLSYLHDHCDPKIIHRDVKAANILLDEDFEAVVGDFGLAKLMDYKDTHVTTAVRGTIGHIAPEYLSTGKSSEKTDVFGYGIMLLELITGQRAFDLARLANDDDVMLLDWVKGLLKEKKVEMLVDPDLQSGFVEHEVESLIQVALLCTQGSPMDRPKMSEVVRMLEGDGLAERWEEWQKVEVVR
Summary of the method: as §1

LOC_OS04G41100-cb001 = tested on: T2, LOC_OS04G41100-cb001
T2 sequence (whole entry): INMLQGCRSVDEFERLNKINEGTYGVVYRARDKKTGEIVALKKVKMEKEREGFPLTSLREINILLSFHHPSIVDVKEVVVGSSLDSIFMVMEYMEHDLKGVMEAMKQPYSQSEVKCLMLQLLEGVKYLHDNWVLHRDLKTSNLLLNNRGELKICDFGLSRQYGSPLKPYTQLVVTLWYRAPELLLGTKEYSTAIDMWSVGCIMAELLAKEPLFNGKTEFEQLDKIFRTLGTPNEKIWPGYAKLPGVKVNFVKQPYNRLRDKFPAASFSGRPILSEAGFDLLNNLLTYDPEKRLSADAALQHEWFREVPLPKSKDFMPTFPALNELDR
Summary of the method: as §1

| SMILES | thermal shift delta Tm (LOC_OS01G57100-cb003) [°C] | thermal shift delta Tm (LOC_OS01G60330-cb001) [°C] | thermal shift delta Tm (LOC_OS01G60700-cb002) [°C] | thermal shift delta Tm (LOC_OS01G63280-cb003) [°C] | thermal shift delta Tm (LOC_OS01G67340-cb003) [°C] | thermal shift delta Tm (LOC_OS01G70970-cb002) [°C] | thermal shift delta Tm (LOC_OS02G07810-cb001) [°C] | thermal shift delta Tm (LOC_OS02G08530-cb003) [°C] | thermal shift delta Tm (LOC_OS02G14120-cb001) [°C] | thermal shift delta Tm (LOC_OS02G17970-cb001) [°C] | thermal shift delta Tm (LOC_OS02G45750-cb003) [°C] | thermal shift delta Tm (LOC_OS02G54510-cb004) [°C] | thermal shift delta Tm (LOC_OS03G04050-cb001) [°C] | thermal shift delta Tm (LOC_OS03G12390-cb001) [°C] | thermal shift delta Tm (LOC_OS03G27990-cb004) [°C] | thermal shift delta Tm (LOC_OS03G50450-cb001) [°C] | thermal shift delta Tm (LOC_OS03G50810-cb003) [°C] | thermal shift delta Tm (LOC_OS04G35114-cb001) [°C] | thermal shift delta Tm (LOC_OS04G38480-cb003) [°C] | thermal shift delta Tm (LOC_OS04G41100-cb001) [°C] |
| --- | --- | --- | --- | --- | --- | --- | --- | --- | --- | --- | --- | --- | --- | --- | --- | --- | --- | --- | --- | --- |
| CNc1nc(-c2ccc3c(N)n[nH]c3c2)cc(N2C[C@@H](C(=O)NC3CCCCC3)CC[C@H]2C)n1 | 2.04 | 0.28 | 2.12 | 0.81 | -0.04 | 0.71 | 1.63 | 1.27 | 0.75 | 1.01 | 0.45 | 0.92 | 0.58 | 0.25 | 0.2 | 0.38 | 0.87 | 0.5 | 1.14 | 0.66 |
| CCCNC(=O)c1cn2ncnc(Nc3cc(C(=O)NC4CC4)ccc3C)c2c1C | 0.66 | 0.41 | 0.99 | 0.33 | 0.18 | 0.12 | 0.08 | 0.8 | 0.54 | -0.21 | 0.71 | 0.18 | 0.45 | -0.14 | 0.24 | 0.49 | 0.26 | 0.65 | 0.42 | 0.24 |
| CCOc1cn(-c2ccc(F)cc2C)nc1C(=O)Nc1ccc(Oc2ccnc3cc(OC)c(OC)cc23)c(F)c1 | 0.32 | 1.07 | 0.34 | 0.6 | 0.43 | 0.98 | 0.56 | 1.15 | 2.96 | 0.55 | 1.39 | 0.07 | 0.15 | 0.26 | 0.2 | 0.09 | 1.07 | 1.9 | 2.19 | 0.88 |
| CC1(C)OCCn2c1nc1c(N3CCOCC3)nc(-c3cnc(N)nc3)nc12 | -0.05 | 5.04 | 0.81 | -0.02 | 0.53 | 1.29 | 0.49 | 1.45 | 0.72 | 0.78 | -0.63 | 0.42 | 0.09 | -0.14 | 0.19 | 0.18 | 0.33 | 0.39 | 0.75 | -0.13 |
| COc1ccc(-c2ccc3ncc4c(c3c2)n(-c2ccc(N3CCNCC3)c(C(F)(F)F)c2)c(=O)n4C)cn1 | 1.82 | 0.66 | 0.68 | 0.17 | 1.43 | 0.41 | 1.67 | 2.04 | 8.11 | 0.58 | 1.22 | 0.44 | 0.36 | -0.28 | 0.61 | 0.72 | 2.17 | 7.13 | 1.98 | 0.01 |
| C[C@]1(O)C[C@@H](c2nc(-c3ccc4ccc(-c5ccccc5)nc4c3)c3c(N)nccn32)C1 [Linsitinib (OSI-906)] | 0.52 | 1.43 | 1.07 | 2.13 | 0.12 | 0.38 | 1.27 | 0.86 | 0.29 | 0.89 | 0.76 | 0.75 | 0.57 | 0.37 | 0.12 | 0.28 | 0.6 | 3.89 | 1.28 | 0.85 |

Reference: the supplement of paper PMC9694430
